# Screening results deposited in PubChem BioAssay by The Scripps Research Institute Molecular Screening Center.
# hgDAF-12 ag = hgDAF-12 agonism, primary luciferase screen; HEK293 GAL4-hgDAF12 UAS-luciferase reporter, agonist luminescence; normalized to butyrate control; activation, % at 6.8 µM; 370,000 tested, 1.8% active; AID 687014;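 active means activation above a cutoff set at the mean of all screened compounds plus 3 SD, cut at about 10% in these data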
# ssDAF-12 act = S. stercoralis DAF-12 activation, primary screen | HEK293 ssDAF-12/GRIP1 lit1-tk-luc reporter, luminescence; % of 3 µM dafachronic acid response | activation, % at 6.8 µM | 370,000 tested, 1% active;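 active means activation above the mean over all tested compounds plus 3 SD, cut at about 0.9% in these data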
# DAX1 inh-1 = inhibits human nuclear receptor DAX1 | HEK293 Gal4-DAX1 luciferase reporter, luminescence | inhibition, % at 6.75 µM | 340,000 tested, 0.99% active | AID 504766;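 active means inhibition above the mean over all tested compounds plus 3 SD, cut at about 4.2% in these data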;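 further: inhibition shows as a rise in luminescence from relieved DAX1 repression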
# Target sequence (P51843 207-470 limits assumed): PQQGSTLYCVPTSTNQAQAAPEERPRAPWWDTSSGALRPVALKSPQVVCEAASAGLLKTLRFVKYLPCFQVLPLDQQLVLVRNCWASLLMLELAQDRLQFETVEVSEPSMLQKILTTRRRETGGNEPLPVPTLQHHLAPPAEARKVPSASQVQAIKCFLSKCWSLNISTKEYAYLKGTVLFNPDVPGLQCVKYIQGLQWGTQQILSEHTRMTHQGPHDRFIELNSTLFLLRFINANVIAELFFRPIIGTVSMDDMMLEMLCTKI
# hcDAF-12 act = activators of H. contortus DAF-12 nuclear receptor; activation, % at 6.8 µM; HEK293 hcDAF-12 lit1-tk-luc reporter, luminescence; 0% DMSO, 100% Δ7-dafachronic acid; 370,000 tested, 1.4% active;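 active means activation above the mean of all tested compounds plus 3 SD, cut at about 5.5% in these data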
# FXN GAA850 act = increases GAA850 frataxin promoter reporter activity; HEK293 lucGAA850 FXN promoter luciferase reporter, 24 h; percent of 10 µM SAHA response; activation, % at 6 µM; 360,000 tested, 0.56% active; AID 540364;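 active means activation above the average of all compounds screened plus 3 SD, cutoff fixed separately per campaign, cut at about 7.5% in these data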
# DAX1 inh-2 = inhibitors of DAX1 repression of SF-1 activated StAR promoter. HEK293T StAR-luciferase reporter, SF-1/DAX-1 repression relief. inhibition, % at 6.8 µM. 370,000 tested, 1.1% active. AID 652010;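 active means inhibition above the mean over all tested compounds plus 3 SD, cut at about 3.6% in these data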;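 further: higher inhibition means more luminescence from relief of DAX-1 repression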
# A number is an active result; – = inactive; · = no result shown. The list is not random: actives were taken first. Their share in the collection is about 4.5%.
SMILES,hgDAF-12 ag,ssDAF-12 act,DAX1 inh-1,hcDAF-12 act,FXN GAA850 act,DAX1 inh-2
Fc1ccc(Cn2cccc2C2=NC(c3ccccc3)CO2)cc1 (stereo unspecified),–,–,–,–,–,–
CC(C)(CN1CCc2ccccc2C1)NS(=O)(=O)c1ccc(Cl)cc1,–,–,–,–,–,–
O=C(Cn1cnc2ccccc2c1=O)c1ccc2c(c1)OCCO2,11,–,–,–,–,–
Cc1ccc2oc(=O)c(/C=C(\O)c3ccccc3)nc2c1,–,–,–,–,–,–
CCCCN1C[C@@H]2CSCCS(=O)(=O)N2C1=O,–,–,·,–,·,–
Cc1cc(N2CCCN(C)CC2)nc2cc(Cl)ccc12,–,1.1,–,–,–,–
Cc1cccc(Cc2nnc(CCC(=O)N(CC3CC3)CC3CCCO3)o2)c1 (stereo unspecified),12.5,–,–,–,–,–
CCOc1ccc(S(=O)(=O)N2CCN(C(=O)c3cc4ccccc4o3)CC2)cc1,–,–,–,–,–,–
Nc1n[nH]c(N)c1N=Nc1cccc(F)c1,–,–,–,–,–,–
CCn1cc(Br)c(C(=O)Nc2cccc(Cl)c2)n1,–,–,–,–,–,–
COc1ccc(OC)c(CCNC(=O)CSc2ccsc2[N+](=O)[O-])c1,–,–,–,–,–,–
CC(C)(C)Nc1nc(Cl)nc(Nc2ccccc2)n1,10.9,–,–,–,–,–
CC1(Cc2ccccc2C#N)C(=O)Nc2cc(-c3ccccc3Cl)ccc21 (stereo unspecified),–,–,·,–,–,–
O=[N+]([O-])c1cccc(NC(=S)N2CCCC2)c1,–,–,–,–,–,–
Cc1ccc(NC(=O)Nc2ccc3c(c2)[C@]2(CC(=O)N(CC(C)C)C2c2ccccc2)C(=O)N3C)cc1Cl (stereo partly specified),–,–,·,–,·,–
COc1ccccc1NS(=O)(=O)c1cccc(C(=O)OCc2nc3ccccc3s2)c1,–,2.7,–,5.6,–,–
CN(C1CCCCC1)S(=O)(=O)c1ccc(S(=O)(=O)N2CCN(CCC#N)CC2)cc1,–,–,5.7,–,–,–
COc1cc(/C=N/N=C(\N)c2nonc2N)cc(OC)c1O,13,–,4.2,–,–,–
O=C(Nc1nc2ccccc2s1)c1ccccc1[N+](=O)[O-],–,1.2,–,–,–,–
NCCCCCNC(=O)c1[nH]cnc1C(=O)N[C@@H](Cc1ccccc1)C(=O)OCc1ccccc1,–,–,–,–,–,–
COc1cccc(NC(=O)c2ncc(Cl)c(Cl)c2Cl)c1,11,–,–,–,–,–
O=C1CC(=O)C(n2cncn2)C(c2ccc(Cl)cc2)C1 (stereo unspecified),–,–,5.8,–,–,–
COc1cc(C(=O)NC2CCCCN(C(C)C)C2=O)cc(OC)c1OC (stereo unspecified),–,–,·,–,·,–
Clc1ccc(NNc2ccnc3cc(Cl)ccc23)cc1,–,–,–,–,–,–
C[C@@H]1CN([C@H](C)CO)C(=O)CCCn2cc(nn2)CO[C@H]1CN(C)S(=O)(=O)c1ccccc1,–,–,–,–,–,–
SMILES,hgDAF-12 ag,ssDAF-12 act,DAX1 inh-1,hcDAF-12 act,FXN GAA850 act,DAX1 inh-2
CCCCCCCCN1C(=O)[C@@H](CC(=O)NCC23CC4CC(CC(C4)C2)C3)C[C@@]2(C(=O)OC)C1=C[C@H](C(C)C)O[C@@H]2C1CC1,–,–,·,–,·,–
COc1ccc2ccc(OC)c(/C=N/n3cnnc3)c2c1,–,–,–,–,–,–
Cc1nn(CC(=O)NCCCN2CCC(N3CCCCC3)CC2)c(=O)c2cc(-c3ccccc3)nn12,–,–,–,–,–,–
Cc1cccc(C)c1OCC(=O)N=Nc1c(O)[nH]c2ccc(Br)cc12,–,–,–,–,–,–
CC(NC(=O)CCc1nnc(Cc2cccc(C(F)(F)F)c2)o1)C1CC1 (stereo unspecified),10,–,–,–,–,–
CCOC(=O)[C@H]1[C@H]2COc3ccc(Br)cc3[C@@H]2N2C(=O)c3ccc(C)cc3NC(=O)[C@@]12C,–,–,–,–,–,–
COC(=O)[C@]12C[C@H](CC(=O)N3CCSCC3)C(=O)N(Cc3ccccc3)C1=C[C@H](COCc1ccccc1)O[C@@H]2C,–,–,·,–,·,–
CCOC(=O)c1[nH]c2ccccc2c1NC(=S)Nc1ccccc1,–,2.0,–,6.0,–,–
CCOC(=O)Cc1nc(N2CCN(C=O)CC2)c2c(C)c(C(=O)OCC)sc2n1,–,–,·,–,·,–
Cc1occc1-c1nnc(SCC(=O)N2CCN(c3ncccn3)CC2)n1-c1ccccc1,–,–,·,–,·,–
Cc1c(C(N)=O)c(N)c(C(=O)c2ccccc2)n1-c1ccccc1,–,–,5.0,–,–,–
CC(C)(C)C(=O)Nc1ccc(-c2cn3ccsc3n2)cc1,–,–,–,5.9,–,–
COC(=O)[C@]12C[C@H](CC(=O)NCC34CC5CC(CC(C5)C3)C4)C(=O)N(Cc3ccco3)C1=C[C@H](COCc1ccccc1)O[C@@H]2C,–,–,·,–,·,–
O=C(NNc1nc2c(F)cccc2s1)c1ccc(F)cc1,–,1.3,–,–,–,–
O=C(Nc1ccccc1)Nc1ccccc1-n1ccnc1,–,–,–,–,–,–
CN1CCN(S(=O)(=O)c2cccc(C(=O)Nc3sc4c(c3-c3nc5ccccc5[nH]3)CCCC4)c2)CC1,–,–,–,6.1,–,–
COc1cccc(C(=O)Nc2ccc(NC(=O)c3ccco3)nc2)c1,–,–,–,–,–,–
COC(=O)[C@]12C[C@H](CC(=O)N3CCC(c4ccccc4)CC3)C(=O)N(Cc3ccco3)C1=C[C@H](C(C)C)O[C@@H]2C1CC1,–,–,·,–,·,–
O=C(C1CC1)N1CCC(C(O)(c2ccccc2)c2ccccc2)CC1,–,–,5.1,–,–,–
C[C@@H]1COC(=O)[C@@H](Cc2ccc(F)cc2)C/C=C\C[C@H](CC(=O)N(CCO)Cc2ccccc2)C(=O)N1,–,–,–,–,–,–
Cc1ccc(Cl)cc1NC(=O)COc1ccccc1,–,–,–,–,–,–
O=C(CN1C(=O)NC2(CCCC2)C1=O)Nc1ccc(C(F)(F)F)cc1,–,–,–,–,–,–
N/C(=N\OC(=O)c1ccco1)c1cccc(Br)c1,–,–,–,6.1,–,–
CN(C)c1ccc(/C=C2\SC(N3CCCCC3)=NC2=O)cc1,–,–,4.6,–,–,–
O=S(=O)(c1cccs1)N1CCC(c2cn3ccccc3n2)CC1,–,–,·,–,·,–
